# Laboratory results published in PubChem BioAssay.
# Activity calls are given as the source filed them.
# Assays:
# [1] = system: PRMT1 (protein arginine N-methyltransferase 1); assay: PRMT1 binders on small-molecule microarrays, primary screen, biochemical, small-molecule microarray, 635 nm fluorescence (AID 1088); settings: small-molecule microarray binding, higher = more signal;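 also: binding of Prmt1 protein to compounds spotted on small-molecule microarray slides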
# [2] = yeast growth modulation, basal conditions, primary screen, YJM789 clinical isolate, OD600, 24 h (AID 1089);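 also: growth of clinical yeast isolate S. cerevisiae YJM 789 seeded 1000 cells per well; test concentration not given here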; settings: S. cerevisiae YJM789 growth, higher = more signal, called active from +8 up or from −8 down
# [3] = fission yeast growth modulation, primary screen, strain 972, OD600, 24 h, no modulator (AID 1090);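 also: basal condition with compound alone and no growth modifier present; test concentration not given here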; settings: S. pombe 972 growth, higher = more signal, called active from +8 up or from −8 down
# [4] = S. cerevisiae growth modulation with rapamycin, primary screen, strain BY4716, OD600, 96 h (AID 1091); settings: higher = more signal, called active from +8 up or from −8 down; also: test concentration not given here
# [5] = target: Torsin-1A-interacting protein 2 (Homo sapiens) (UniProt Q8NFQ8); assay: LULL1 binders on small-molecule microarray, primary screen, cell lysate, human LULL1 lysate, 635/667 nm fluorescence (AID 1092); settings: hLULL1 lysate binding, 635 nm fluorescence, higher = more signal;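 also: probe is lysate of COS7 cells overexpressing human LULL1; score merges per-feature 667 nm fluorescence with signal-to-noise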
# [6] = E. coli growth modulation, two-sided OD650, primary screen, E. coli filamentation project, strain DRC41, 24 h (AID 1093); settings: OD650, 24 h, higher = more signal, called active from +8 up or from −8 down;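 also: MC1000 strain lacking acrAB efflux and sulA so SOS filamentation is blocked; test concentration not given here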
# [7] = small-molecule microarray binders of probe aLefty2, primary screen, biochemical, biotinylated probe, 635/667 nm fluorescence (AID 1094); settings: higher = more signal;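 also: score merges spot fluorescence near 667 nm with spot signal-to-noise ratio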
# [8] = system: Noggin (protein binding on small-molecule microarray); assay: Noggin binders on small-molecule microarray, primary screen, biochemical, 635/667 nm fluorescence (AID 1095); settings: 635 nm fluorescence, higher = more signal;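 also: score merges 667 nm feature fluorescence with signal to noise over triplicate slides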
# [9] = target: Neurogenic locus notch homolog protein 3 (Homo sapiens) (UniProt Q9UM47); assay: NOTCH3 binders on small-molecule microarray, primary screen, biochemical, 635/667 nm fluorescence (AID 1096); settings: NOTCH3 binding, 635 nm fluorescence, higher = more signal
# [10] = small-molecule microarray binders of probe aEGFR, primary screen, biochemical, biotinylated probe, 635/667 nm fluorescence (AID 1097); settings: higher = more signal;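 also: probe is a biotinylated anti-EGFR antibody binding compounds printed on slides; score combines fluorescence near 667 nm and signal to noise of each spot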
# [11] = system: Plasmodium falciparum Sir2 (PF13_0152, Sir2A); assay: pfSir2 binders on small-molecule microarrays, primary screen, biochemical, small-molecule microarray, 635 nm fluorescence (AID 1098); settings: small-molecule microarray binding, fluorescence 635 nm; higher = more signal;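 also: score merges spot fluorescence intensity with its signal-to-noise ratio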
# [12] = small-molecule microarray binders of probe aDKK1, primary screen, biochemical, biotinylated probe, 635/667 nm fluorescence (AID 1099); settings: higher = more signal;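 also: score merges 667nm spot fluorescence with signal to noise across triplicate slides; reference of the scale not given here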
# [13] = small-molecule microarray binders of probe aCHRDL2, primary screen, biochemical, biotinylated probe, 635/667 nm fluorescence (AID 1100); settings: higher = more signal
# [14] = splicing luciferase reporter signal modulators, primary screen, spliceosome inhibition project, cell-based, HEK293, splice +/- reporter (AID 1101); settings: luminescence, 24 h, higher = more signal, called active from +8 up or from −8 down;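 also: HEK293 cells carrying a splicing-competent luciferase reporter gene; test concentration not given here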
# [15] = target: Fibroblast growth factor 10 (Homo sapiens) (UniProt O15520); assay: FGF10 binders on small-molecule microarrays, primary screen, biochemical, small-molecule microarray, 635 nm fluorescence (AID 1102); settings: FGF10 binding, fluorescence 635 nm, higher = more signal
# [16] = system: glycogen synthase kinase-3 (GSK3A per assay name; protocol says GSK3B); assay: GSK3 binders on small-molecule microarrays, primary screen, biochemical, small-molecule microarray, 635 nm fluorescence, GSK3A (AID 1103); settings: small-molecule microarray binding, fluorescence 635 nm; higher = more signal; also: the record names both GSK3A and GSK3B
# [17] = target: Epidermal growth factor receptor (Homo sapiens) (UniProt P00533); assay: EGFR binders on small-molecule microarrays, primary screen, biochemical, small-molecule microarray, 635 nm fluorescence (AID 1104); settings: EGFR binding, higher = more signal;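 also: score merges 667 nm emission intensity with spot signal to noise over triplicate slides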
# [18] = target: Follistatin-related protein 3 (Homo sapiens) (UniProt O95633); assay: FSTL3 binders on small-molecule microarrays, primary screen, biochemical, small-molecule microarray, 635 nm fluorescence (AID 1105); settings: FSTL3 binding, higher = more signal;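 also: score merges emission near 667 nm and signal to noise per printed spot across three slides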
# [19] = target: Dickkopf-related protein 1 (Homo sapiens) (UniProt O94907); assay: DKK1 binders on small-molecule microarrays, primary screen, biochemical, small-molecule microarray, 635 nm fluorescence scan (AID 1106); settings: DKK1 binding, higher = more signal;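 also: score merges emission near 667 nm with signal to noise over three replicate slides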
# [20] = system: Inhibin beta A chain (activin A); assay: INHBA (activin A) binders on microarrays, primary screen, biochemical, small-molecule microarray, 635 nm fluorescence scan (AID 1107); settings: small-molecule microarray binding, higher = more signal;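 also: mouse activin A protein probed at 4.33 µg/mL on printed slides; score merges bound-protein fluorescence near 667 nm with spot signal-to-noise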
# Chain of Torsin-1A-interacting protein 2 (Homo sapiens) (Q8NFQ8 whole entry, looked up): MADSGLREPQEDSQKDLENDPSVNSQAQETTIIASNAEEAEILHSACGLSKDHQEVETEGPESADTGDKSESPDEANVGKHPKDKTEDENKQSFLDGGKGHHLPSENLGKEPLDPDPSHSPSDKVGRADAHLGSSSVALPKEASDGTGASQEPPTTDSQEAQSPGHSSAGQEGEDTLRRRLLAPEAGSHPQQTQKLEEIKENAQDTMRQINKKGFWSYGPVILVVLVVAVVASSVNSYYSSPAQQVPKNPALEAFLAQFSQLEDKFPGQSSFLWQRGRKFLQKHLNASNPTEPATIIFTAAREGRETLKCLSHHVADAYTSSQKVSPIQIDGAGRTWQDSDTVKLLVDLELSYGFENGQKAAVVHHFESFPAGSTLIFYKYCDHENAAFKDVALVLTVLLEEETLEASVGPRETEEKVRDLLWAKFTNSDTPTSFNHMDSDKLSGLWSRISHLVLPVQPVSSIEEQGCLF
# Chain of Neurogenic locus notch homolog protein 3 (Homo sapiens) (Q9UM47 whole entry, looked up): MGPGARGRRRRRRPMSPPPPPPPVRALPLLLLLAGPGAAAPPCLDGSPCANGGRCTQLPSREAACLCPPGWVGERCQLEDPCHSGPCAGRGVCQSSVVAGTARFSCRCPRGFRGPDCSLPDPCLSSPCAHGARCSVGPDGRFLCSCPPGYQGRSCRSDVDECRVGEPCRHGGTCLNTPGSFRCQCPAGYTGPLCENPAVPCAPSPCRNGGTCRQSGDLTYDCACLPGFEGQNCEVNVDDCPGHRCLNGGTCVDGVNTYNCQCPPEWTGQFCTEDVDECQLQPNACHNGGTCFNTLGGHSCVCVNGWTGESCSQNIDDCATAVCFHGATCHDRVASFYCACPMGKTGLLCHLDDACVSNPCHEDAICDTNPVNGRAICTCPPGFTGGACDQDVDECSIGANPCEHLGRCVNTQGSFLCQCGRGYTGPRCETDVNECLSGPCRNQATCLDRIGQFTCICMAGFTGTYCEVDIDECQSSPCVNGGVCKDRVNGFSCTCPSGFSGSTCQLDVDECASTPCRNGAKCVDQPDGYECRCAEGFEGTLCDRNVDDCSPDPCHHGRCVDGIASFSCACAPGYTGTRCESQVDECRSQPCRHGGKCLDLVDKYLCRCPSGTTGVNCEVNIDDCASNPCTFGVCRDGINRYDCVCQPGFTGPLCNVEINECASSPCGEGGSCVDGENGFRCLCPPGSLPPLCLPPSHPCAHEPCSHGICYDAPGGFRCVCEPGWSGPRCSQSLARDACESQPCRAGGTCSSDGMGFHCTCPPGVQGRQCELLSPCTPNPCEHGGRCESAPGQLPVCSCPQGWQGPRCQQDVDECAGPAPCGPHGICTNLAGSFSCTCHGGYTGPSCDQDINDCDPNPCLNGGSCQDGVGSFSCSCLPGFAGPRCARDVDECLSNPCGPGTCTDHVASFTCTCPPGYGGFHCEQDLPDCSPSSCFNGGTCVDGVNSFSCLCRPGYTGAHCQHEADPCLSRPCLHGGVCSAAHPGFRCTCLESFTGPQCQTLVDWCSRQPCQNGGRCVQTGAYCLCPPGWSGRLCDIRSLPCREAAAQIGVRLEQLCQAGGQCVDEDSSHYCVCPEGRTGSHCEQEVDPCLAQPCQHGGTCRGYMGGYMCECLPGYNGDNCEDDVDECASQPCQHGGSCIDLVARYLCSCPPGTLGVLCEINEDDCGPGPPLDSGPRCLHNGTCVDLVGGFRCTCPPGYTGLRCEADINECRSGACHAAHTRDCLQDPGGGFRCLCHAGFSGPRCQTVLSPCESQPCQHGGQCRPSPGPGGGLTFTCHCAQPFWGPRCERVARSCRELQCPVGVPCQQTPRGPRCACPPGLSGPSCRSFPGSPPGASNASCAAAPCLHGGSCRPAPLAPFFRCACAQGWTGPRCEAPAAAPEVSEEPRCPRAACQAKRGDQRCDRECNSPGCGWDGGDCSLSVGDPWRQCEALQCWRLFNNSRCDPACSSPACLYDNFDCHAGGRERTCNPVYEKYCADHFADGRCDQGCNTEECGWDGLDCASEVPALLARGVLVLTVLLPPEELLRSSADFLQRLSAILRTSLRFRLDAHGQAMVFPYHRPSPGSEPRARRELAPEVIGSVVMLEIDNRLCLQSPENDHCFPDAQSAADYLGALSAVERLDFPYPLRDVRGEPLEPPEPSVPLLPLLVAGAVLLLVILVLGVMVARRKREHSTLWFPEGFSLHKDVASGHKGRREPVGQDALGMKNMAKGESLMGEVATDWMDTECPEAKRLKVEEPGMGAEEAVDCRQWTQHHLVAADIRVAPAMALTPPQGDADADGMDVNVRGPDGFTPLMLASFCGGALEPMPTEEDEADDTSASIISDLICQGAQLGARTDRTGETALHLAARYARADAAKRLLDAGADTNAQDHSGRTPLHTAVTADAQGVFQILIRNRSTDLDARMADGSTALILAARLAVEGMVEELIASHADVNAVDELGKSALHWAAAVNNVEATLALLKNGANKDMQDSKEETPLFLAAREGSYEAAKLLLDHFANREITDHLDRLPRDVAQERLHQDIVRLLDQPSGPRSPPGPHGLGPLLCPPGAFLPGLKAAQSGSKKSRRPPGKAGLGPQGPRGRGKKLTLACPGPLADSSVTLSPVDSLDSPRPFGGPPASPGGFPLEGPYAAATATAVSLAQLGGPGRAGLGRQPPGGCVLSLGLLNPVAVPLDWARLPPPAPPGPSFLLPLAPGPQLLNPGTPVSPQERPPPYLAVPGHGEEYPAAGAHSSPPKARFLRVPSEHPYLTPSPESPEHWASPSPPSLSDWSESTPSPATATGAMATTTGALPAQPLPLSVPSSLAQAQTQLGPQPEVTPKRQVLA
# Chain of Dickkopf-related protein 1 (Homo sapiens) (O94907 whole entry, looked up): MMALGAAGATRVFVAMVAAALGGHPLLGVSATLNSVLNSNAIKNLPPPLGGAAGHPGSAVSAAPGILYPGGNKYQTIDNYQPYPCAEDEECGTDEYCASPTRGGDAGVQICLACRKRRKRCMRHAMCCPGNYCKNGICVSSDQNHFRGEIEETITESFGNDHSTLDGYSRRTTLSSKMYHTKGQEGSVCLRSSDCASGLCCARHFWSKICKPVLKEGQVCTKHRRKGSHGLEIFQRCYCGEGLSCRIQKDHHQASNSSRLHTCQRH
# Chain of Follistatin-related protein 3 (Homo sapiens) (O95633 whole entry, looked up): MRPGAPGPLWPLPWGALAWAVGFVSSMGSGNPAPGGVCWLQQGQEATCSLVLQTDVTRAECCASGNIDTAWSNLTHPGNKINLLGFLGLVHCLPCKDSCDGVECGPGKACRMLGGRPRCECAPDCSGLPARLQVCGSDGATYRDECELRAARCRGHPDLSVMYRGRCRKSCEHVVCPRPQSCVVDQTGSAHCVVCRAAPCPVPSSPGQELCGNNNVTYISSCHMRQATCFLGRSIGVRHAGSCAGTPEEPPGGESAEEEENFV
# Chain of Epidermal growth factor receptor (Homo sapiens) (P00533 whole entry, looked up): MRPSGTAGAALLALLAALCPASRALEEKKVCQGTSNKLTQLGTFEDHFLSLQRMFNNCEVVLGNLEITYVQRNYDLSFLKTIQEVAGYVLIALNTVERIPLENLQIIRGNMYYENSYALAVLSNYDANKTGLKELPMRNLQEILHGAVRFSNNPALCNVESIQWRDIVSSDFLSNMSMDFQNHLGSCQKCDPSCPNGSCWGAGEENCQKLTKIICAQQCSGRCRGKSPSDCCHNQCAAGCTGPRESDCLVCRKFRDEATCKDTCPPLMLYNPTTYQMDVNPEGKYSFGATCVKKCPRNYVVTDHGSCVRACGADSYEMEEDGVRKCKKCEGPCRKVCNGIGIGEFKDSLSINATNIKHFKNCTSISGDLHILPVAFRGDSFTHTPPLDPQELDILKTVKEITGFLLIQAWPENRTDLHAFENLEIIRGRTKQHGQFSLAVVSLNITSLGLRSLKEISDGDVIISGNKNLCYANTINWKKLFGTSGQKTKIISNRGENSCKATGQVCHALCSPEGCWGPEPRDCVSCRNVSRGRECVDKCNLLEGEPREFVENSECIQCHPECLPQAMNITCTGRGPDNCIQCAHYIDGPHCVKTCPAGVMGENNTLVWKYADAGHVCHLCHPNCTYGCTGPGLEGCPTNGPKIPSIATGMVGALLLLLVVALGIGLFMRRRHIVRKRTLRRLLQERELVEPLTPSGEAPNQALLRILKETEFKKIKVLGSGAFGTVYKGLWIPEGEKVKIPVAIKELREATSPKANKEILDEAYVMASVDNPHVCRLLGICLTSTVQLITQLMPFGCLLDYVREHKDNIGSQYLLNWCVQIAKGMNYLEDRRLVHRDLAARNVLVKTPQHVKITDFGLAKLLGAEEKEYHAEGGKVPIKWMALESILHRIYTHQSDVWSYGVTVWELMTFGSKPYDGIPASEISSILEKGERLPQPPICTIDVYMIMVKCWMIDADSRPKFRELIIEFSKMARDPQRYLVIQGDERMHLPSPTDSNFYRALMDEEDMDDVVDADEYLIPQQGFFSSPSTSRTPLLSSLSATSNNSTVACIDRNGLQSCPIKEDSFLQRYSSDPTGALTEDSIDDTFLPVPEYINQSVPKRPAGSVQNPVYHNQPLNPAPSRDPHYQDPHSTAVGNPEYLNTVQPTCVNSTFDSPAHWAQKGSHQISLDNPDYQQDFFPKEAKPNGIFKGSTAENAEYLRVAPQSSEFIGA
# Chain of Fibroblast growth factor 10 (Homo sapiens) (O15520 whole entry, looked up): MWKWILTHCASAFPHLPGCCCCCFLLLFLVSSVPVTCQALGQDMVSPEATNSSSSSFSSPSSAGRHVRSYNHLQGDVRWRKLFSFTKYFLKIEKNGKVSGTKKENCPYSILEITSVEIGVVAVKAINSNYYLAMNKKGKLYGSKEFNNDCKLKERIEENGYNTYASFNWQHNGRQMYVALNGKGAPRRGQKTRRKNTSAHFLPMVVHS
Structure (SMILES),composite z-score [1],z-score [2],z-score [3],z-score [4],composite z-score [5],z-score [6],composite z-score [7],composite z-score [8],composite z-score [9],composite z-score [10],composite z-score [11],composite z-score [12],composite z-score [13],z-score [14],composite z-score [15],composite z-score [16],composite z-score [17],composite z-score [18],composite z-score [19],composite z-score [20]
COc1ccc([C@H]2OC[C@@H]3C[C@H](Cc4ccccc4)C(=O)N32)cc1,-0.476,1.35 (inactive),-2 (inactive),0.861 (inactive),0.449,-0.238 (inactive),-0.155,0.614,0.363,-0.0978,-0.33,-0.157,-0.598,-0.524 (inactive),0.439,-0.0107,0.212,0.401,0.313,0.0048
C=CC[C@]1(C(=O)N2CCCCC2)N=C(c2ccc(OCCCO)cc2)O[C@H]1c1ccccc1CN=[N+]=[N-],1.54,-1.66 (inactive),-0.442 (inactive),-0.837 (inactive),3.19,0.937 (inactive),-0.013,0.562,1.08,-0.0512,1.21,0.258,0.622,-0.234 (inactive),1.21,1.31,0.128,0.922,0.263,0.851
C=CCNC(=O)[C@@H]1[C@H]2C(=O)O[C@H](c3ccccc3)[C@H](c3ccccc3)N2[C@H](c2ccc(O)cc2)[C@@]12C(=O)N(C(=O)OCCOC)c1ccc(C#CC3=CCCCC3)cc12,1.49,0.675 (inactive),0.428 (inactive),0.969 (inactive),2.25,-0.633 (inactive),-0.156,1.14,1.09,-0.0697,1.04,-0.122,-0.294,-1.19 (inactive),0.965,1.29,0.714,1.09,0.53,0.492
COCCCNC(=O)[C@@]1(Sc2ccc(C)cc2)CC(=O)N(C2Cc3ccccc3C2)[C@@H]1c1ccc(CO)cc1,0.585,0.0853 (inactive),-1 (inactive),-0.798 (inactive),3.11,-1.27 (inactive),-0.236,-1.72,-0.314,-0.254,1.06,0.106,0.899,-0.866 (inactive),-1.39,-0.429,-0.787,-1.42,-1.76,-0.115
O=C(NCc1ccc(F)cc1)[C@H]1C[C@H]2C(=O)NCC(=O)N2[C@H]1c1ccc(O)cc1,1.55,1.29 (inactive),1.01 (inactive),1.56 (inactive),1.22,0.816 (inactive),0.372,1.35,0.0831,-0.334,1.01,0.207,0.112,-0.12 (inactive),1.37,-0.88,0.297,0.138,0.787,0.43
C=CC[C@@H](OC(=O)Nc1ccc(OC)cc1)c1ccc(O)c(F)c1,0.349,-23.4 (active),-20.3 (active),-2.74 (inactive),2.09,0.92 (inactive),-0.146,-0.488,-0.6,-0.241,1.69,-0.0015,0.74,-1.95 (inactive),-0.549,-0.363,-1.2,-0.741,-0.658,0.19
CC1CC/C=C\[C@H]2OC34C=CCN(c5ccc(Cl)cc5)C(=O)[C@H]3N(C(C)CO)C(=O)[C@]4(C)C2C(=O)O1 (stereo not given in full),-0.678,-0.0407 (inactive),-0.738 (inactive),0.334 (inactive),-1.05,0.108 (inactive),-0.0099,-0.603,-0.984,-0.173,0.365,-0.132,0.158,-0.718 (inactive),-0.39,-0.793,-0.955,-1.43,-0.945,0.896
[N-]=[N+]=NCc1ccccc1[C@H]1OC(c2ccc(OCCCO)cc2)=N[C@@]1(Cc1ccccc1N=[N+]=[N-])C(=O)NCC(O)CO (stereo not given in full),1.54,-0.527 (inactive),-0.451 (inactive),0.134 (inactive),3.52,-0.221 (inactive),0.0511,0.0758,1.09,0.0201,1.12,0.33,0.873,0.451 (inactive),0.903,1.13,-0.186,0.681,-0.308,0.317
C=CCNC(=O)[C@@H]1[C@H]2C(=O)O[C@H](c3ccccc3)[C@H](c3ccccc3)N2[C@H](c2ccccc2OCCO)[C@@]12C(=O)N(C(=O)OCCOC)c1ccc(C#CC3(O)CCCCCC3)cc12,1.56,0.0171 (inactive),-0.0365 (inactive),5.23 (inactive),2.86,1.41 (inactive),-0.0146,1.02,1.1,-0.0177,1.17,0.0347,0.31,-0.692 (inactive),0.87,1.3,0.598,1.36,0.579,1.13
COCCOC(=O)N1C(=O)[C@@]2(c3cc(C#CC4(O)CCCCCC4)ccc31)[C@H](c1ccc(O)cc1)N1[C@H](c3ccccc3)[C@H](c3ccccc3)OC(=O)[C@H]1[C@@H]2C(=O)N1CCN(c2ncccn2)CC1,1.55,0.12 (inactive),-0.247 (inactive),1.07 (inactive),2.57,-0.321 (inactive),-0.0282,0.0969,0.987,-0.0234,0.952,0.0005,0.426,0.325 (inactive),0.425,0.788,0.149,0.476,0.063,-0.275
